In PubChem BioAssay:
Active and inactive are the calls of the source.

Experiments:
[1] = test system: Plasmodium falciparum Sir2 (PF13_0152, Sir2A); experiment: pfSir2 binders on small-molecule microarrays, primary screen, biochemical, small-molecule microarray, 635 nm fluorescence (AID 1098); details: small-molecule microarray binding, fluorescence 635 nm; higher = more signal;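 also: score merges spot fluorescence intensity with its signal-to-noise ratio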
[2] = small-molecule microarray binders of probe aDKK1, primary screen, biochemical, biotinylated probe, 635/667 nm fluorescence (AID 1099); details: higher = more signal;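 also: score merges 667nm spot fluorescence with signal to noise across triplicate slides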
[3] = small-molecule microarray binders of probe aCHRDL2, primary screen, biochemical, biotinylated probe, 635/667 nm fluorescence (AID 1100); details: higher = more signal
[4] = splicing luciferase reporter signal modulators, primary screen, spliceosome inhibition project, cell-based, HEK293, splice +/- reporter (AID 1101); details: luminescence, 24 h, higher = more signal, called active from +8 up or from −8 down;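 also: HEK293 cells carrying a splicing-competent luciferase reporter gene; test concentration not given here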
[5] = biological target: Fibroblast growth factor 10 (Homo sapiens) (UniProt O15520); experiment: FGF10 binders on small-molecule microarrays, primary screen, biochemical, small-molecule microarray, 635 nm fluorescence (AID 1102); details: FGF10 binding, fluorescence 635 nm, higher = more signal
Sequence of Fibroblast growth factor 10 (Homo sapiens) (O15520 whole entry, looked up): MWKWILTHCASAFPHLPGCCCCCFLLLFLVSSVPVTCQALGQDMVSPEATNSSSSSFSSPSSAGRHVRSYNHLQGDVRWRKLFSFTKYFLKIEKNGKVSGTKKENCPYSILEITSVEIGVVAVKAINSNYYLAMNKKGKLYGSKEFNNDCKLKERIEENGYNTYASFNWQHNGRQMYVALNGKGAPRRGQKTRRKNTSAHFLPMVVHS

[6] = test system: glycogen synthase kinase-3 (GSK3A per assay name; protocol says GSK3B); experiment: GSK3 binders on small-molecule microarrays, primary screen, biochemical, small-molecule microarray, 635 nm fluorescence, GSK3A (AID 1103); details: small-molecule microarray binding, fluorescence 635 nm; higher = more signal; also: the record names both GSK3A and GSK3B
[7] = biological target: Epidermal growth factor receptor (Homo sapiens) (UniProt P00533); experiment: EGFR binders on small-molecule microarrays, primary screen, biochemical, small-molecule microarray, 635 nm fluorescence (AID 1104); details: EGFR binding, higher = more signal;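 also: score merges 667 nm emission intensity with spot signal to noise over triplicate slides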
Sequence of Epidermal growth factor receptor (Homo sapiens) (P00533 whole entry, looked up): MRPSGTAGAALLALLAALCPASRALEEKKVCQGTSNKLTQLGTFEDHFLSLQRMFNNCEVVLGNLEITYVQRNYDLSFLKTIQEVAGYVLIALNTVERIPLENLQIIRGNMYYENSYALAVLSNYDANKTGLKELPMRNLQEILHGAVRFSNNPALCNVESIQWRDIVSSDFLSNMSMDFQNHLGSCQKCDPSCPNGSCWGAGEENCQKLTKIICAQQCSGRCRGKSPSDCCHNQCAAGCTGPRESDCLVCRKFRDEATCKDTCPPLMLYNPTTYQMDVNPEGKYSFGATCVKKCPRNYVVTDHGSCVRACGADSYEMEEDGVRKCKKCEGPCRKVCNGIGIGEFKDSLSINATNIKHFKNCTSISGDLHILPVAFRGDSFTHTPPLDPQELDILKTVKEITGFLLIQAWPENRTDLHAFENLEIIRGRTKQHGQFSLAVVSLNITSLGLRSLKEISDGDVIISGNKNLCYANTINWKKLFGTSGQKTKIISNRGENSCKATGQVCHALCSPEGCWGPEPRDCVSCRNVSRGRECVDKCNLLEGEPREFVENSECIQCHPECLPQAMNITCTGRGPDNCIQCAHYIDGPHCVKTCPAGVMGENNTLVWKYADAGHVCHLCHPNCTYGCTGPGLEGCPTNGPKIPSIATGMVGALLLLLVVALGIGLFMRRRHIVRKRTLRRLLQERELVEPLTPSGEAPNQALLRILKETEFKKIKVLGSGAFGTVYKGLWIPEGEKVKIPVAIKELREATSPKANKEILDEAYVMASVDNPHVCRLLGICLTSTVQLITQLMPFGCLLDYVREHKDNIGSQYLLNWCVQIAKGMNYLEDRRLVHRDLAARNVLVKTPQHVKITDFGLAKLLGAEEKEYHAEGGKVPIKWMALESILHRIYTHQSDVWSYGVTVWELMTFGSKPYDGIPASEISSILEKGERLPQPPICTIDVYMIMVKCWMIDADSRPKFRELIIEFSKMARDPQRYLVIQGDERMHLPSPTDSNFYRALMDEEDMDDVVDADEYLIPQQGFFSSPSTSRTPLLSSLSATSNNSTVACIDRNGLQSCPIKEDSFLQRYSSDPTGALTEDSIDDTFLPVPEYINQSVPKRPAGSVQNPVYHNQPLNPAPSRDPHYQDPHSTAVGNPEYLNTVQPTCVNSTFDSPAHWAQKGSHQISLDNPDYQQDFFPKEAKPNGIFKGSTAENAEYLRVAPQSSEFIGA

[8] = biological target: Follistatin-related protein 3 (Homo sapiens) (UniProt O95633); experiment: FSTL3 binders on small-molecule microarrays, primary screen, biochemical, small-molecule microarray, 635 nm fluorescence (AID 1105); details: FSTL3 binding, higher = more signal;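 also: score merges emission near 667 nm and signal to noise per printed spot across three slides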
Sequence of Follistatin-related protein 3 (Homo sapiens) (O95633 whole entry, looked up): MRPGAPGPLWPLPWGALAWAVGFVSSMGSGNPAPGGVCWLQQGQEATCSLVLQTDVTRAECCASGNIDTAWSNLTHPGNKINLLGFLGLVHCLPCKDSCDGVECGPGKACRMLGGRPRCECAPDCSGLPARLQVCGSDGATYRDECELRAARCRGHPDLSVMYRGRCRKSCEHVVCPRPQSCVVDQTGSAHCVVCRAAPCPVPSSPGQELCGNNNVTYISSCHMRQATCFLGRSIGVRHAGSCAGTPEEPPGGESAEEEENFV

[9] = biological target: Dickkopf-related protein 1 (Homo sapiens) (UniProt O94907); experiment: DKK1 binders on small-molecule microarrays, primary screen, biochemical, small-molecule microarray, 635 nm fluorescence scan (AID 1106); details: DKK1 binding, higher = more signal;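 also: score merges emission near 667 nm with signal to noise over three replicate slides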
Sequence of Dickkopf-related protein 1 (Homo sapiens) (O94907 whole entry, looked up): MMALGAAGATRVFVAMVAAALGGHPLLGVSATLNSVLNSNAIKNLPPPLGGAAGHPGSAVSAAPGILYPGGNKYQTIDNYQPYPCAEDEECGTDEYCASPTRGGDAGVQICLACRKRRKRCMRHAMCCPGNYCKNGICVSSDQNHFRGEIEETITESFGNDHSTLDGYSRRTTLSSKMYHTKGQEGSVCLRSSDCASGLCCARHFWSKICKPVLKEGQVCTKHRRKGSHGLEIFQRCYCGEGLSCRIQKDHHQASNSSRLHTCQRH

[10] = test system: Inhibin beta A chain (activin A); experiment: INHBA (activin A) binders on microarrays, primary screen, biochemical, small-molecule microarray, 635 nm fluorescence scan (AID 1107); details: small-molecule microarray binding, higher = more signal;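 also: mouse activin A protein probed at 4.33 µg/mL on printed slides; score merges bound-protein fluorescence near 667 nm with spot signal-to-noise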
[11] = test system: Human papillomavirus type 1a protein E7 (residues 44-93); experiment: HPV1a E7 fragment binders on microarrays, primary screen, biochemical, small-molecule microarray, residues 44-93, 635 nm fluorescence (AID 1108); details: small-molecule microarray binding, fluorescence 635 nm; higher = more signal;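 also: E7 fragment applied at 1 µg/mL in TBST for 1 h at 4 C; score combines spot fluorescence with its signal to noise ratio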
[12] = modulators of HCV replicon luciferase signal, primary screen, HCV replication inhibitor project, Huh7 cells, luciferase reporter (AID 1109); details: 48 h, higher = more signal;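 also: huh7 hepatoma cells harbouring a luciferase neomycin HCV replicon reporter; luciferase luminescence as measure of HCV replicon replication; test concentration not given here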
[13] = biological target: Left-right determination factor 2 (Homo sapiens) (UniProt O00292); experiment: LEFTY2 binders on small-molecule microarrays, primary screen, biochemical, small-molecule microarray, 635 nm fluorescence scan (AID 1110); details: LEFTY2 binding, higher = more signal
Sequence of Left-right determination factor 2 (Homo sapiens) (O00292 whole entry, looked up): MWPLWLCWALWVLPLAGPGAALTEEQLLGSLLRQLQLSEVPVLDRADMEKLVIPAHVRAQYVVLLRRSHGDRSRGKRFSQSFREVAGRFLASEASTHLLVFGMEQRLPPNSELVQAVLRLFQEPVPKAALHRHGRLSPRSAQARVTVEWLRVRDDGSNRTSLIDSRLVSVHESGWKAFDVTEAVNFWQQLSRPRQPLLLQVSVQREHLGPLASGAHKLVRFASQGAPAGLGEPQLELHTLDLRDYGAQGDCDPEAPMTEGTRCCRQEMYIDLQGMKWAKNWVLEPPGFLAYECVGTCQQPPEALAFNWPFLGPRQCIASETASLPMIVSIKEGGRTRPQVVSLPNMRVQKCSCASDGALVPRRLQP

[14] = biological target: Calmodulin-1 (Homo sapiens) (UniProt P0DP23); experiment: CALM1 binders on microarrays, EGTA buffer, profiling panel, biochemical, small-molecule microarray, Cy5-labelled CALM1 (AID 1111); details: Cy5-CALM1 binding fluorescence, higher = more signal;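 also: labelled calmodulin applied in Tris saline Tween buffer holding calcium plus EGTA and DTT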
[15] = biological target: Calmodulin-1 (Homo sapiens) (UniProt P0DP23); experiment: calcium-bound CALM1 binders on microarrays, profiling panel, artefact control for SMM control-protein annotation, biochemical, small-molecule microarray, Cy5-labelled CALM1, plus calcium (AID 1112); details: Cy5-CALM1 binding fluorescence, higher = more signal;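 also: score merges spot fluorescence with signal to noise from triplicate slides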
[16] = small-molecule microarray binders of probe aWnt5a, primary screen, biochemical, biotinylated probe, 635/667 nm fluorescence (AID 1113); details: higher = more signal;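 also: score merges 667 nm fluorescence intensity with signal-to-noise per printed feature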
[17] = small-molecule microarray binders of probe aShh, primary screen, biochemical, biotinylated probe, 635/667 nm fluorescence (AID 1114); details: higher = more signal;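 also: probe is biotin-labelled aShh protein from a stem cell growth factor screen; measures binding of labelled protein to compounds printed on the slide; score merges feature fluorescence at 667 nm with signal-to-noise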
[18] = small-molecule microarray binders of probe aNog, primary screen, biochemical, biotinylated probe, 635/667 nm fluorescence (AID 1115); details: higher = more signal;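 also: probe is biotinylated aNog protein used at 0.15 µg/mL for 1 h at 4 C; z-score combines 667 nm fluorescence of each spot with its signal to noise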
[19] = biological target: Torsin-1A-interacting protein 1 (Homo sapiens) (UniProt Q5JTV8); experiment: LAP1 binders from COS7 cell lysate, primary screen, small-molecule microarray, 635/667 nm fluorescence (AID 1116); details: COS7-hLAP1 lysate binding, 635 nm fluorescence, higher = more signal
Sequence of Torsin-1A-interacting protein 1 (Homo sapiens) (Q5JTV8 whole entry, looked up): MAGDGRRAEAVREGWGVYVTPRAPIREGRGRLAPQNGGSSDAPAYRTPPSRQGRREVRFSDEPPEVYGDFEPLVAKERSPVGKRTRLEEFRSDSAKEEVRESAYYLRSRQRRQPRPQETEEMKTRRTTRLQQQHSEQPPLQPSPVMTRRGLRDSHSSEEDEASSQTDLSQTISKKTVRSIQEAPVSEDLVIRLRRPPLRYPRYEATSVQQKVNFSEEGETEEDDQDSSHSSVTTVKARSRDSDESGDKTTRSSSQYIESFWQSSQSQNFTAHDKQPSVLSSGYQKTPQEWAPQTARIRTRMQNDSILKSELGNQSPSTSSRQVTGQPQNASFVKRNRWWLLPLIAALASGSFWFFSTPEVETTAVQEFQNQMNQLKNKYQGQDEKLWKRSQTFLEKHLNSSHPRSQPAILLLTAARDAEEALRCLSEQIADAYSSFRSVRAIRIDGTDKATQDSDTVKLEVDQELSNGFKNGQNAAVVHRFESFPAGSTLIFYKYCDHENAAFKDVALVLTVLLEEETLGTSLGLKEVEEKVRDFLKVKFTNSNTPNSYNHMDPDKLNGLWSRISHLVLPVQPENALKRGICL

[20] = biological target: Alpha-bungarotoxin (Bungarus multicinctus) (UniProt P60615); experiment: alpha-bungarotoxin binders on microarray, profiling panel, artefact control for SMM control protein annotation, biochemical, small-molecule microarray, Alexa647 label, 635/667 nm fluorescence (AID 1117); details: alpha-BTX-A647 binding fluorescence, higher = more signal
Sequence of Alpha-bungarotoxin (Bungarus multicinctus) (P60615 whole entry, looked up): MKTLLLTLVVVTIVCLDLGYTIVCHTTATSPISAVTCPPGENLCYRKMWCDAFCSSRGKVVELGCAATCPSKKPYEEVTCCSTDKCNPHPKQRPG

Row | Structure (SMILES) | composite z-score [1] | composite z-score [2] | composite z-score [3] | z-score [4] | composite z-score [5] | composite z-score [6] | composite z-score [7] | composite z-score [8] | composite z-score [9] | composite z-score [10] | composite z-score [11] | z-score [12] | composite z-score [13] | composite z-score [14] | composite z-score [15] | composite z-score [16] | composite z-score [17] | composite z-score [18] | composite z-score [19] | composite z-score [20]
1 | C=CC[C@@]1(C(=O)O)N=C(c2ccc(OCCCO)cc2)O[C@@H]1c1ccccc1N=[N+]=[N-] | 1.48 | 1.08 | 1.2 | 0.0828 (inactive) | 0.291 | 0.658 | -0.107 | 0.316 | -0.227 | 1.46 | 0.411 | 1.03 | 0.294 | 1.39 | 0.341 | -0.0236 | -0.181 | 1.24 | 1.02 | 1.77
2 | CCOC(=O)C1=CCC(c2ccc(C#N)cc2)N(S(=O)(=O)c2ccc(C)cc2)C1 (stereo not given) | 1.13 | 1.22 | 1.05 | -0.415 (inactive) | 0.637 | 1.29 | 0.555 | 1.21 | -0.0007 | 0.2 | -0.437 | -2.66 | 0.47 | 2.02 | 0.536 | -0.117 | 0.109 | -0.557 | 0.479 | 2.25
3 | C[N+](C)(C)CCCCCCNC(=O)[C@H]1C[C@H]2C(=O)N3CCC[C@H]3C(=O)N2[C@H]1c1ccc(O)cc1 | 1.07 | -0.258 | -0.201 | -0.677 (inactive) | 0.205 | 0.196 | -0.278 | 0.196 | 0.744 | 1.03 | 1.41 | 0.741 | 0.26 | 0.0573 | -0.965 | -0.178 | 0.0639 | -0.29 | 0.541 | -0.37
4 | CCOC(=O)C1=CC[C@@H](c2ccccc2Cl)N(S(=O)(=O)c2ccc(C)cc2)C1 | 1.17 | 0.342 | 0.928 | -1.97 (inactive) | 0.403 | 0.196 | -0.138 | 0.0633 | -0.794 | 0.304 | 0.948 | -2.7 | -0.462 | 1.52 | 0.784 | -0.117 | -0.167 | 1.25 | 1.56 | 0.407
5 | Cc1ccc(S[C@]2(C(=O)O)CC(=O)N(C3Cc4ccccc4C3)[C@@H]2c2ccc(CO)cc2I)cc1 | 0.787 | 0.425 | 1.05 | -0.0201 (inactive) | -0.345 | -0.695 | -1.04 | -0.75 | -0.649 | 1.11 | -0.104 | -0.517 | -0.67 | -0.212 | -0.196 | -0.117 | -0.156 | 0.22 | 0.365 | 0.835
6 | C=C[C@H](COC(C)=O)N(Cc1ccc(OC(C)=O)c(OC)c1)S(=O)(=O)c1ccc(Br)cc1 | 0.723 | 0.64 | 0.612 | -1.16 (inactive) | 0.934 | 1.06 | 0.493 | 0.579 | 0.844 | 0.426 | 1.29 | -0.0847 | 0.461 | 1.05 | 0.267 | 0.0479 | -0.291 | -0.407 | 0.788 | 0.998
7 | COc1ccc([Si](C)(C)[C@@H]2[C@@H](CCn3cc([C@H](O)c4ccccc4)nn3)O[C@]3(C(=O)N(Cc4ccc(N5C(=O)c6cccc7cccc5c67)cc4)c4ccccc43)[C@H]2C)cc1 | 0.286 | -0.187 | -0.0017 | -1.5 (inactive) | -0.456 | -0.513 | -0.471 | -0.586 | -0.795 | -0.409 | 0.314 | -2.88 | -0.556 | 0.273 | 0.702 | -0.154 | -0.0904 | -0.131 | -0.0215 | 0.152
8 | O=C1C[C@@](C(=O)NC2CC2)(c2ccc([N+](=O)[O-])cc2)[C@@H](c2ccc(CO)cc2)N1CC12CC3CC(CC(C3)C1)C2 | 1.3 | -0.0801 | 0.782 | -1.42 (inactive) | 0.474 | 0.612 | 0.1 | 0.925 | 0.253 | 0.571 | 0.869 | -2.39 | -0.523 | 0.557 | -0.0787 | -0.0751 | -0.147 | 0.11 | 0.471 | 0.601
9 | C=CCC(OC(C)=O)[C@@H]1[C@@H](N(Cc2ccc(-c3ccccc3)cc2)C(=O)Cc2ccc(OC)cc2)c2cc(OCCCO)ccc2N1C(=O)c1ccc2ccccc2n1 (stereo not given in full) | -0.245 | -0.106 | 0.027 | -1.33 (inactive) | -0.19 | -0.494 | 0.24 | -0.0321 | 0.37 | 1.48 | -0.844 | -0.36 | -0.259 | 0.143 | 1.01 | 0.0259 | -0.0553 | -0.0544 | 0.589 | 0.819
10 | O=C1O[C@@H](c2ccccc2)[C@@H](c2ccccc2)N2[C@@H](c3ccc(OCCO)cc3)[C@]3(C(=O)Nc4ccc(C#CC5=CCCCC5)cc43)[C@@H](C(=O)O)[C@H]12 | 0.87 | 0.82 | 0.431 | 0.618 (inactive) | 0.43 | 0.661 | 0.257 | 0.636 | 0.581 | 0.784 | 0.594 | -1.63 | 0.374 | 2.23 | 1.15 | -0.102 | -0.107 | 0.167 | 1.57 | 2.89
11 | CCOC(=O)C[C@H]1[C@H](OC(=O)c2ccc(C(=O)c3ccccc3)cc2)[C@@H](NC(=O)C2CCCCC2)c2cc(OCCCO)ccc2N1C(=O)c1ccccc1 | 0.348 | -0.0675 | -0.0333 | 0.062 (inactive) | 0.398 | 0.628 | 0.122 | 0.165 | 0.126 | 0.559 | 1.34 | -2.27 | 0.239 | 0.541 | -0.0224 | -0.0346 | 0.0483 | -0.158 | 0.512 | 0.745
